PNC inhibitor – perinucleolar compartment assembly inhibition. PC3M PTB-GFP, PNC prevalence imaging, 16 h; active compounds read low. activity change (PNC), negative = inhibition, % at 10 µM. 140,000 compounds, 3.1% hits. AID 2417;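 active means readout at or below -70, meaning at least 70% loss of cells showing the perinucleolar compartment, a nuclear body marking cancer cells; inconclusive means readout between -30 and a set limit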
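PC3M cells stably expressing PTB-GFP, 750–1000 cells/well, treated 16 h at 37 °C with compound (23 nl of library stock), in duplicate. After paraformaldehyde fixation and Hoechst stain, imaged at 20x; PNC prevalence scored by image analysis.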
CBFb RUNX1 block – inhibitors of human CBF-beta and RUNX1 interaction | Q01196+Q13951 | AlphaScreen CBFb-His/RUNX1-biotin binding, biochemical | Potency, µM (series often up to 59.8 µM), most hits filed as inhibitors | 230,000 tested, under 10 active | AID 1477
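Inhibition was taken as any reduction in AlphaScreen signal from the CBF-beta–RUNX1 pair (His and biotin tags, 30 nM each), measured after compound (15 min) and bead (90 min) incubations at room temperature.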
ALDH1A1 block – blocks purified human ALDH1A1 activity. P00352. Purified ALDH1A1, NADH fluorescence, propionaldehyde substrate. Potency, µM (series often up to 75.3 µM), most hits filed as inhibitors. 220,000 compounds, 7.3% hits. AID 1030; active means well fitted inhibition curve with a large enough effect, not every such curve was filed as active; inconclusive means small, poorly fitted or top-dose-only effect, or another doubt; inactive means no such curve, though single readings can be large or run the other way
HPGD block – blocks human HPGD enzyme activity | AID 894 | purified HPGD, NADH fluorescence kinetic, PGE2 substrate | P15428 | Potency, µM, actives largely listed as inhibitors | 150,000 compounds, 4.3% hits; active means well fitted inhibition curve with a large enough effect, not every such curve was filed as active; inconclusive means small, poorly fitted or top-dose-only effect, or another doubt; inactive means no such curve, though single readings can be large or run the other way
Target sequence (P15428 whole entry, looked up): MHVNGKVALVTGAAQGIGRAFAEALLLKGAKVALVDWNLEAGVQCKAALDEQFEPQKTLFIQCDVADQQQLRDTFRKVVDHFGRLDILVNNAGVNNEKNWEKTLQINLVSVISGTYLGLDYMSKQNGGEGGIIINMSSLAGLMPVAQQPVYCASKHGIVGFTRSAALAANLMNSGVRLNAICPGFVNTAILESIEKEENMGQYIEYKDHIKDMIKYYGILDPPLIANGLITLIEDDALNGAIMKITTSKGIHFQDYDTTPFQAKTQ
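20 nM HPGD preincubated 15 min at room temperature with compound in 50 mM Tris-HCl pH 8, 0.01% Tween 20. Started with 1 mM NAD+ and 30 uM prostaglandin E2; NADH fluorescence (360/450 nm) read 5 times over 30-s intervals, last minus first.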
HTT cytoprotect – Huntington cell model cytoprotection by ATP luminescence; PC12 HTT-Q103 induced, cytoprotection, ATP luminescence, 40 h; Potency, µM (highest dose often 56.4 µM), hits mostly activators; 230,000 compounds, 0.14% hits; further: nearly all actives have a fitted effect of over 45% in size
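Quantitative HTS on tebufenozide-induced (100 nM) PC12 cells expressing HTTQ103 exon 1–GFP; compounds tested as a concentration series; survival measured via cellular ATP.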
HTT aggregate – reduces HttQ103-GFP aggregates in PC12 cells; PC12 HttQ103-GFP aggregates, Acumen cytometry, 40 h; Potency, µM (highest dose often 46.1 µM), usual class: inhibitors; 220,000 compounds, 1.1% hits; AID 1688; further: nearly all actives have a fitted effect of over 60% in size
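Aggregate formation scored by laser-scanning cytometer (488 excitation, 500–530 emission) in lysed PC12 cells expressing Q103-GFP after 100 nM tebufenozide induction; library tested in dose series, with ATPLite reagent added in the multiplex.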
Hits are given with their value; 0 = inactive; ? = inconclusive; - = not tested or not shown; [ ] = another dose, or the depositor's remark. Only some compounds are listed: those with a hit (about 11% of all), similar ones and a draw of the others. Unless noted, the call rests on the fitted dose curve; in most records, active means well fitted curve in the direction sought with a large enough effect; inconclusive means small, poorly fitted or top-dose-only effect, or another doubt; inactive means no such curve, though single readings can be large; an effect the other way counts as inactive or inconclusive.

SMILES	PNC inhibitor	CBFb RUNX1 block	ALDH1A1 block	HPGD block	HTT cytoprotect	HTT aggregate
ONCc1ccccc1	-	0	-	-	-	-
CCS(=O)(=O)Nc1cccc(C2=NN(S(=O)(=O)c3ccc(C)cc3)C(c3cccs3)C2)c1 (configuration not stated)	0	0	5µM	0	0[10 µM]	0
O=C(CSc1nnc(SCc2ccccc2)s1)N/N=C/C=C\c1ccco1	0	?	18µM	16µM	0[10 µM]	0
Cc1nc2ncnn2c(C)c1CCC(=O)N1CCc2ccccc2C1	0	0	2.24µM	0	0	0
Cc1cc(OC(=O)c2c(F)cc(F)cc2F)nc(C)n1	-	0	0	-	?	0
c1ccc(-n2nnc3c(N4CCOCC4)ncnc32)cc1	0	0	?	28µM	0[0.074 µM]	0
Cn1c(N)c(C(=O)COC(=O)Cn2cc(C(F)(F)F)ccc2=O)c(=O)n(C)c1=O	?	0	0	16µM	0	0[9.22 µM]
CS(=O)(=O)N(CC(=O)NCCSC1CCCCC1)c1ccc2c(c1)OCO2	0	0	?	0	0	0
CC1(C)O[C@H]2[C@@H](c3[nH]nc4c(=O)[nH]c(=O)[nH]c34)OC[C@H]2O1	-	-	0[13.5 µM]	0	0[10 µM]	-
C=CCc1cc(/C=C2/NC(=O)N(CC)C2=O)cc(OCC)c1OCc1ccc(C(=O)O)cc1	0	0	3.2µM	0	0[10 µM]	0
O=c1oc2ccccc2c(O)c1/C=N/c1ncccn1	0	0	?	?	0[10 µM]	0
CCOc1ccc(NC(=O)CC2C(=O)N(c3ccccc3)C(=O)N2CCc2cccs2)cc1 (configuration not stated)	0	0	?	0	0[10 µM]	0
O=c1cc(CO)occ1O	-	0	0	0	0	0
O=c1cc(-c2ccccc2Cl)oc2c(NS(=O)(=O)c3cc(Cl)cc(Cl)c3O)ccc(O)c12	0	?	10µM	4.5µM	0	?
CC(C)(C)NS(=O)(=O)c1ccc(CCC(=O)Nc2ccc3c(c2)OCCO3)cc1	0	0	4µM	0	0[10 µM]	0
c1ccc2nc(-c3nc4ccccc4o3)ccc2c1	-107	0	?	?	0[10 µM]	0
COCCCNc1c2c3c(cccc3[nH]c1=O)C(=O)c1ccccc1-2	?	?	?	0	0	10µM
Cc1ccc(N2C(=O)[C@@H]3[C@H](C2=O)[C@H]2C=CC=NN2[C@@H]3C(=O)Nc2ccccc2)cc1	-	0	25.1µM	-	0[10 µM]	0[9.22 µM]
O=C(O)CCCC(=O)Nc1ccc(C(=O)N2CCCCC2)c(Cl)c1	?	0	0	0.447µM	0	0
Cc1cc(=O)oc2c1c(C)nn2-c1ccc(C(=O)OC(C)C)cc1	?	0	1.1µM	0	0[10 µM]	?
Cc1ccc(O)c(C(=O)c2cnn(C(=O)Cc3csc(C)n3)c2)c1	0	0	1.1µM	0	0[10 µM]	22µM
CCN(CCN(C)C)C(=O)c1ccc2c(c1NCCO)C(=O)c1ccccc1C2=O	-	0	14.1µM	-	0	?
CC1(C)CC(=O)C(N=Nc2cccc(F)c2C#N)=C(O)C1	-	0	-	-	0[10 µM]	0[9.22 µM]
CC1CCCC(C)N1c1nnc(N)s1 (configuration not stated)	0	0[2.36 µM]	0	28.2µM	0	0
Cc1nc2ccc(Cl)cn2c1C(=O)NN	-	0	2µM	-	0[10 µM]	0[9.22 µM]
SMILES	PNC inhibitor	CBFb RUNX1 block	ALDH1A1 block	HPGD block	HTT cytoprotect	HTT aggregate
CCOC(=O)c1sc(NC(=O)OC)c(C(=O)OC)c1C	-	0	0	-	-	0
CCOc1ccc(N2C(=O)Nc3ccccc3C2(O)C(=O)N2CCN(c3ccccn3)CC2)cc1 (configuration not stated)	-	0	0	-	0	0
C=C1CCN(C(Cc2ccccc2)C(=O)NC2CCN(Cc3ccccc3)CC2)S(=O)(=O)c2ccccc21 (configuration not stated)	-	0	-	-	-	-
C=C(CO)C1Cc2c(ccc3c2OC2COc4cc(OC)c(OC)cc4C2C3=O)O1 (configuration not stated)	-	0	22µM	0	0[1.9 µM]	-
CCOC(=O)CCN1C(=O)[C@H]2[C@@H]3[C@H](O)[C@H](O)CC(=O)[C@H]3CC[C@H]2C1=O	-	0[13.1 µM]	0[13.5 µM]	-	0[10 µM]	-
CCN(CC)CC(=O)Nc1ccccc1SCC(=O)Nc1ccsc1C(=O)OC	-	0	0	-	0	0
COc1ccc(-n2c(=O)cc(N3CCc4ccccc43)[nH]c2=O)cc1	0	0	0	0	0[10 µM]	0
